Drawing on PubChem BioAssay AID1527 (The Scripps Research Institute Molecular Screening Center, 2009), this text covers inhibition for 26 compounds.

SMILES strings stand for the structures. Among all 290,000 compounds or so, about 2,600 (0.9%) were called active. Only a selection was taken, and actives are over-represented in it overall. Unmarked numbers belong to inactive results.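 The calls were made as follows: active = inhibition above the mean of all tested compounds plus 3 SD, cutoff set per screening run (cut at about 7.5% in these data); inactive = the rest.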

The subject of the test is VIM-2 metallo-beta-lactamase (Pseudomonas aeruginosa). The test can be described thus: VIM-2 metallo-beta-lactamase inhibitors, primary screen, biochemical, epi-absorbance readout, Pseudomonas aeruginosa enzyme (AID 1527).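 Also: red hydrolysis product quenches plate fluorescence so inhibitors raise well fluorescence; 0% = enzyme with DMSO and 100% = DMSO without enzyme.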 The following applies: purified VIM-2, nitrocefin hydrolysis, epi-absorbance fluorescence; at 5.6 µM; stronger effect = higher value.
With `CC1CC(NC(=O)/C(C#N)=C/c2ccc[nH]2)CC(C)(C)C1` (stereo unspecified), the inhibition was -3.17%.

As for `O=c1[nH]c2c(c(=O)n1Cc1ccccc1)CCC2`, the inhibition is -3.01%.

For the compound `Cc1nnc(SCC(=O)Nc2cccc(N)c2)n1-c1ccccc1`, the inhibition is -2.64%.

As for `CCOc1ccccc1-c1nc(CN2CCC(C(=O)N3CCOCC3)CC2)c(C)o1`, the inhibition was -1.39%.

Consider `Cc1ccccc1C(CC(=O)c1cccs1)C(C#N)C#N` (stereo unspecified), for which the inhibition was -2.96%.

Regarding `CCCc1cc(=O)oc2c(C)c(OCC(=O)N3CCC(C(=O)O)CC3)ccc12`, the inhibition was -1.65%.

`COc1cc(C)cc(CN2CCC(Cc3ccccc3)CC2)c1O`: the inhibition was -1.32%.

`CC(C)c1ccc(OCC(O)CN2CCN(c3ccccn3)CC2)cc1` (stereo unspecified): the inhibition was -3.55%.

On to `O=C(COc1ccc2c3c(c(=O)oc2c1)CCCC3)NCC(O)c1ccccc1` (stereo unspecified), for which the inhibition was 6.2%.

For the compound `COc1ccccc1C(=O)NNC(=O)CCN1C(=O)/C(=C\c2ccccc2)SC1=S`, the inhibition was -3.54%.

As to `COc1ccccc1OCCn1c(SCC(N)=O)nc2ccccc21`, the inhibition was -0.1%.

For the compound `CN1CCN(Cc2c(C(=O)N3CCc4ccccc4C3)nc3ccc(Cl)cn23)CC1`, the inhibition is 1.36%.

Regarding `Cc1cc(C)c2c(n1)nn1c(N3CCOCC3)cc(C)nc21`, the inhibition is 16.1% (active).

In the case of `O=C(NCCCN1CCOCC1)c1ccccc1NS(=O)(=O)c1ccc(F)cc1`, the inhibition is -1.71%.

`Cc1ccccc1NC(=S)NC(=O)Cc1ccc(Cl)cc1`: the inhibition was -0.97%.

Turning to `O=C(NC(=S)Nc1ccccc1C(=O)O)c1ccc(-c2ccc(Br)cc2)o1`, the inhibition is 19.4% (active).

As to `Cc1ccccc1-c1n[nH]c(=S)n1C`, the inhibition was 2.67%.

As for `Cc1cc2occ(CC(=O)NNC(=O)c3ccccc3F)c2cc1C`, the inhibition is -1.98%.

Consider `CCN(CC)CCCNC(=O)c1cc2c(=O)[nH]c3ccc(C)cc3c2s1`, for which the inhibition is 11.4% (active).

`Cc1ccc(NS(=O)(=O)c2cn(C)c(=O)n(C)c2=O)c(C)c1`: the inhibition is -0.4%.

Turning to `COc1ccc(COC(=O)c2ccc(Cl)c(S(=O)(=O)N3CCOCC3)c2)cc1F`, the inhibition is -3.64%.

On to `N#Cc1cc([N+](=O)[O-])ccc1NCC1CCCO1` (stereo unspecified), for which the inhibition was -4.39%.

For the compound `O=C(NNC(=S)NCCCN1CCOCC1)c1ccncc1`, the inhibition was 6.22%.

For `CC(C)(C)CC(=O)Nc1nnc(SCC(=O)NCc2cccs2)s1`, the inhibition was 20.2% (active).

As for `CCC(C)c1ccc(NC(=S)N2CCCC2)cc1` (stereo unspecified), the inhibition was -4.58%.

For the compound `COc1ccc(-c2nn(C)c(=O)c3ccccc23)cc1NC(=O)COc1ccccc1`, the inhibition was 3.19%.
